Some targets named below: RELARELA (p65 homodimer) (Homo sapiens, UniProt Q04206 1-307); p50p50 homodimer (Homo sapiens, UniProt P19838 7-356); RELB subunit;p50 subunit (Homo sapiens;Homo sapiens, UniProt Q01201;P19838 120-401;7-356).
Common to all, as to test: protein binding microarray; high values mean tight binding
What all share (conditions): dsDNA, one strand shown

The target of a further assay is T1, p52p52 homodimer (Homo sapiens, UniProt Q00653 4-332).
T1 sequence: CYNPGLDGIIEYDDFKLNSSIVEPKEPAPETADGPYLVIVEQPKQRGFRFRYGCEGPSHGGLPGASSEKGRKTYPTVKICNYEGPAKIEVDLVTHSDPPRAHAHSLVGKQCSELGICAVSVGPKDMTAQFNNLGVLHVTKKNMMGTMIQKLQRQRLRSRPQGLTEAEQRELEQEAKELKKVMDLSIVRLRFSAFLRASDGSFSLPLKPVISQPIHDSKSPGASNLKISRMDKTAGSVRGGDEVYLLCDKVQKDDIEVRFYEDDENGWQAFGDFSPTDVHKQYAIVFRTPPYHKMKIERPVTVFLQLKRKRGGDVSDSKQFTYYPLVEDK

Assay [1] concerns the target RELA (p65) subunit of heterodimer;p50 subunit (Homo sapiens;Homo sapiens, UniProt Q04206;P19838 1-307;7-356).
Assay [2] deals with RELA (p65) subunit of heterodimer;p52 subunit (Homo sapiens;Homo sapiens, UniProt Q04206;Q00653 1-307;4-332).
The target in a further assay is T2, RELB subunit;p52 subunit (Homo sapiens;Homo sapiens, UniProt Q01201;Q00653 120-401;4-332).
T2 sequence 1: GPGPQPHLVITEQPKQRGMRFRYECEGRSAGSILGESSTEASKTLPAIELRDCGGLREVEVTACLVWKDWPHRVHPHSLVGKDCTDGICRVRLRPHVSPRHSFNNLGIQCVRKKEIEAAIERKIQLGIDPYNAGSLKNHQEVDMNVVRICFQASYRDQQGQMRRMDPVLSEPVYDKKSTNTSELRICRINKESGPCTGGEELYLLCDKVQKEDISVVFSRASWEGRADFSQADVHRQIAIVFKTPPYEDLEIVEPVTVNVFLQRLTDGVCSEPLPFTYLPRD
T2 sequence 2: T1 sequence

Assay [3] deals with C-Rel subunit;p50 subunit (Homo sapiens;Homo sapiens, UniProt Q04864;P19838 1-285;7-356).
The target of assay [4] is T3, C-Rel subunit;p52 subunit (Homo sapiens;Homo sapiens, UniProt Q04864;Q00653 1-285;4-332).
T3 sequence 1: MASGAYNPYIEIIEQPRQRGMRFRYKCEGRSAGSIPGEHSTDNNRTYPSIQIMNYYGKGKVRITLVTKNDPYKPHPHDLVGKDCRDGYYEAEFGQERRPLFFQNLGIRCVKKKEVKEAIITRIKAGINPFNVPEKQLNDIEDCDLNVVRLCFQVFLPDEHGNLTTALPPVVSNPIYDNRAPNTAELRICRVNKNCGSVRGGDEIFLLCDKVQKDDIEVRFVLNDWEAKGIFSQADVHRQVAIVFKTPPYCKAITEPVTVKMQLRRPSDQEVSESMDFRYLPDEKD
T3 sequence 2: T1 sequence

Sequence of RELARELA (p65 homodimer) (Q04206 1-307): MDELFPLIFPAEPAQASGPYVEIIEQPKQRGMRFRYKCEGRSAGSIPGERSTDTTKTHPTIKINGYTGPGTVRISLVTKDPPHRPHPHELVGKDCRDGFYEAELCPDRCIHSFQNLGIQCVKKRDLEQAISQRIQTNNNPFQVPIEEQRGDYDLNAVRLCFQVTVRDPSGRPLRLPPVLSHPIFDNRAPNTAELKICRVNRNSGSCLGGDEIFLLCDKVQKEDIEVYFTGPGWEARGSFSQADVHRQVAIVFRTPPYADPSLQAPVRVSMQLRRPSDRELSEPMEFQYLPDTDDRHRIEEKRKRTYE
Sequence of RELA (p65) subunit of heterodimer;p50 subunit (Q04206 1-307, chain 1 of 2): as the sequence (Q04206 1-307) above
Sequence of RELA (p65) subunit of heterodimer;p50 subunit (P19838 7-356, chain 2 of 2): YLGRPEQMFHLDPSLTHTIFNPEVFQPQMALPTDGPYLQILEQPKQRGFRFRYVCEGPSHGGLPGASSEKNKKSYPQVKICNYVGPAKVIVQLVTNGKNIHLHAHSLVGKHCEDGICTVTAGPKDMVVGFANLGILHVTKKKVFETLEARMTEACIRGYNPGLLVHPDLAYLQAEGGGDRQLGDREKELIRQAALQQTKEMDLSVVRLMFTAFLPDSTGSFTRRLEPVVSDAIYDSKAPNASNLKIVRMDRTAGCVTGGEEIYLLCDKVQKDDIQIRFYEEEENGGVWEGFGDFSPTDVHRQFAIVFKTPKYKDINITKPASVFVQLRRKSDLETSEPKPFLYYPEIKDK
Sequence of p50p50 homodimer (P19838 7-356): as the sequence (P19838 7-356, chain 2 of 2) above

On to CAAGAACCCCC, for which the binding signal in the assay with RELARELA (p65 homodimer) is -0.244 z-score; in the assay with p50p50 homodimer, 1.28 z-score; with p52p52 homodimer, 1.21 z-score; in assay [1] it was 1.6 z-score; in assay [2] it was 1.28 z-score; with RELB subunit;p50 subunit it was 1.46 z-score. Also, the binding signal with RELB subunit;p52 subunit stood at 1.32 z-score; in assay [3] it was 1.04 z-score; in assay [4], 0.879 z-score.

In the case of GGGGTCGCCCC, the binding signal with RELARELA (p65 homodimer) amounted to 0.508 z-score; with p50p50 homodimer it was 0.472 z-score; in the assay with p52p52 homodimer, 2.74 z-score; in assay [1], 1.36 z-score; in assay [2], 2.18 z-score; in the assay with RELB subunit;p50 subunit, 1.44 z-score. Besides, the figures for the binding signal (in the assay with RELB subunit;p52 subunit; in [3]; in [4]) were 1.61 z-score, 0.866 z-score and 1.5 z-score, respectively.

Consider AGGTTTTCCCC, for which the binding signal was determined as 3.11 z-score with RELARELA (p65 homodimer); 1.14 z-score with p50p50 homodimer; 3.16 z-score with p52p52 homodimer; 2.17 z-score in assay [1]; 2.48 z-score in assay [2]; 2.01 z-score with RELB subunit;p50 subunit. In addition, the binding signal worked out at 2.3 z-score with RELB subunit;p52 subunit, 1.8 z-score in [3] and 2.63 z-score in assay [4].

GGGTGTTTCCT: the binding signal with RELARELA (p65 homodimer) was 1.42 z-score; with p50p50 homodimer, 0.575 z-score; with p52p52 homodimer, 1.06 z-score; in assay [1], 0.736 z-score; in assay [2], 0.987 z-score; with RELB subunit;p50 subunit it was 0.102 z-score. Further, the binding signal with RELB subunit;p52 subunit is 1.16 z-score; in assay [3], 0.695 z-score; in [4], 1.43 z-score.

Turning to GAGGGCCTCCT, the binding signal with RELARELA (p65 homodimer) was -0.673 z-score; with p50p50 homodimer it was -1.05 z-score; with p52p52 homodimer, -0.564 z-score; in [1] it was -0.901 z-score; in assay [2] it was -0.776 z-score; in the assay with RELB subunit;p50 subunit, -0.873 z-score. Besides, the binding signal in the assay with RELB subunit;p52 subunit was -0.69 z-score; in assay [3], -1.21 z-score; in assay [4] it was -0.843 z-score.

Take AAGTGTATCCC: the binding signal with RELARELA (p65 homodimer) is -0.0644 z-score; with p50p50 homodimer, -0.719 z-score; with p52p52 homodimer, -0.379 z-score; in assay [1], -0.553 z-score; in assay [2] it was -0.504 z-score; with RELB subunit;p50 subunit it was -0.584 z-score. In addition, the binding signal in the assay with RELB subunit;p52 subunit was -0.4 z-score; in assay [3], -0.695 z-score; in assay [4], -0.382 z-score.

In the case of GAGATAGTCCT, the binding signal with RELARELA (p65 homodimer) is -0.228 z-score; with p50p50 homodimer it was -0.791 z-score; in the assay with p52p52 homodimer, -0.575 z-score; in assay [1], -0.973 z-score; in assay [2], -0.809 z-score; with RELB subunit;p50 subunit it was -0.986 z-score. Moreover, the binding signal with RELB subunit;p52 subunit is -0.865 z-score; in assay [3], -1.2 z-score; in assay [4] it was -0.764 z-score.

For the sequence GAGTGCCCCCT, the binding signal is -0.00724 z-score with RELARELA (p65 homodimer); 1.11 z-score in the assay with p50p50 homodimer; 0.614 z-score with p52p52 homodimer; 0.954 z-score in assay [1]; 0.871 z-score in assay [2]; 0.913 z-score in the assay with RELB subunit;p50 subunit. Besides, the values for the binding signal (in the assay with RELB subunit;p52 subunit; in [3]; in assay [4]) were 1.16 z-score, 0.836 z-score and 0.745 z-score, respectively.

Turning to CAAGGGTCCCT, the binding signal is -0.447 z-score in the assay with RELARELA (p65 homodimer); 0.337 z-score in the assay with p50p50 homodimer; 0.26 z-score with p52p52 homodimer; -0.269 z-score in assay [1]; 0.0513 z-score in [2]; 0.363 z-score with RELB subunit;p50 subunit. For the same sequence, the binding signal with RELB subunit;p52 subunit is 0.276 z-score; in [3], -0.315 z-score; in assay [4], -0.166 z-score.

In the case of GGGGTGTTCCT, the binding signal in the assay with RELARELA (p65 homodimer) amounted to 1.06 z-score; with p50p50 homodimer, 0.337 z-score; with p52p52 homodimer, 0.617 z-score; in [1] it was 0.455 z-score; in [2] it was 0.487 z-score; with RELB subunit;p50 subunit it was 0.00295 z-score. For the same sequence, the results for the binding signal (in the assay with RELB subunit;p52 subunit; in [3]; in assay [4]) were 0.472 z-score, 0.537 z-score and 0.791 z-score, respectively.

As for AAAAGCGTCCC, the binding signal in the assay with RELARELA (p65 homodimer) is 0.0306 z-score; in the assay with p50p50 homodimer it was 0.282 z-score; in the assay with p52p52 homodimer it was 0.41 z-score; in assay [1], 0.21 z-score; in [2], 0.286 z-score; with RELB subunit;p50 subunit, 0.48 z-score. Moreover, the values for the binding signal (in the assay with RELB subunit;p52 subunit; in assay [3]; in assay [4]) were 0.821 z-score, 0.207 z-score and 0.0784 z-score, respectively.

Take GGGTTATCCCC: the binding signal came out at 2.08 z-score with RELARELA (p65 homodimer); 0.73 z-score with p50p50 homodimer; 3.22 z-score with p52p52 homodimer; 1.96 z-score in assay [1]; 2.63 z-score in assay [2]; 1.91 z-score with RELB subunit;p50 subunit. Also, the binding signal with RELB subunit;p52 subunit was found to be 2.13 z-score; in assay [3] it was 1.6 z-score; in assay [4] it was 2.55 z-score.

On to AAGAACACCCC, for which the binding signal is -0.22 z-score with RELARELA (p65 homodimer); 0.317 z-score with p50p50 homodimer; 0.0847 z-score in the assay with p52p52 homodimer; 0.107 z-score in assay [1]; 0.232 z-score in assay [2]; 0.176 z-score with RELB subunit;p50 subunit. For the same sequence, the binding signal was determined as 0.504 z-score in the assay with RELB subunit;p52 subunit, 0.232 z-score in assay [3] and 0.274 z-score in [4].

In the case of GGATAGGTCCC, the binding signal in the assay with RELARELA (p65 homodimer) is -0.076 z-score; in the assay with p50p50 homodimer, -0.336 z-score; in the assay with p52p52 homodimer, 0.0228 z-score; in [1], -0.276 z-score; in [2], -0.141 z-score; with RELB subunit;p50 subunit, -0.137 z-score. Also, the figures for the binding signal (in the assay with RELB subunit;p52 subunit; in [3]; in [4]) were -0.101 z-score, -0.467 z-score and -0.334 z-score, respectively.

Consider GGAGTTCCCCT, for which the binding signal in the assay with RELARELA (p65 homodimer) stood at 2.77 z-score; with p50p50 homodimer, 1.14 z-score; with p52p52 homodimer, 2.83 z-score; in assay [1], 2.64 z-score; in [2], 2.79 z-score; with RELB subunit;p50 subunit it was 2 z-score. In addition, the binding signal with RELB subunit;p52 subunit was determined as 2.29 z-score; in assay [3] it was 2.61 z-score; in assay [4], 3.5 z-score.

For the origin of these results see publication PMC3218832.
